# Reference: ChEMBL document CHEMBL3988442, “University of Dundee, Small-Polar-MMV Screening Library” (2021)
# Out of some 48,000 compounds screened, about 13,000 (27%) showed an effect of 50% or more. Some of the results follow.
# System: Wolbachia pipientis
# Assay: Anti-Wolbachia Cell-Based Screen
# Type: functional
# Set-up: scale not given: in the data most compounds retested in dose-response had high values
# Conditions: 5 µM
row,SMILES,Percent Effect [%]
1,Cc1cnc(CN2CCCC2c2noc(C)n2)cn1 (stereo not drawn),-5.918
2,CC(C)c1cnc(CN2CCCS2(=O)=O)o1,3.272
3,CC(C)c1csc(C2CCCN(C(=O)c3ccc[nH]3)C2)n1 (stereo not drawn),7.741
4,COc1ccc(OC)c(C(O)CN2CCN(C3CCCC3)CC2)c1 (stereo not drawn),3.384
5,COc1ccc(-c2nnc([C@H]3CCN(CC(C)(C)C)C3)o2)cc1,4.195
6,OCC1(O)CCCN(Cc2ccccc2OCCc2ccccc2)CC1 (stereo not drawn),13.11
7,CC(C)c1noc(CCCC(=O)N2CCN(C)CC2c2ccccc2)n1 (stereo not drawn),5.23
8,O=C(NCCOc1ccc(C(F)(F)F)cn1)c1ccoc1,0.7109
9,COc1ccc(N2CCCC3(C2)CN(c2ncccn2)CCO3)cc1 (stereo not drawn),2.929
10,CN(C)S(=O)(=O)N1C[C@@H]2CC[C@H](C1)N(Cc1ccc3[nH]ccc3c1)C2,10.36
11,Cc1cccc(CN2CCC3(CC2)CC(c2cccnc2)C(=O)N3C)n1.O=C(O)C(F)(F)F.O=C(O)C(F)(F)F (stereo not drawn),108
12,CC1CCN(C(=O)[C@@H]2C[C@@H]3CCN(CC4CCOCC4)C[C@@H]3O2)CC1.O=C(O)C(F)(F)F,-4.888
13,Cc1nn(C)c2nc(-c3ccccn3)nc(NCCC3CCCN3C)c12 (stereo not drawn),-7.173
14,COc1ccc(C2=C(C)C(N3CCc4ccccc4C3)=NS2(=O)=O)cc1,-1.571
15,CC(C)c1nccn1C1CCCN(C(=O)c2ccc3c(c2)OCO3)C1 (stereo not drawn),-3.611
16,CC1(C)CN=C(N2CCN(CC3CCOC3)CC2)S1 (stereo not drawn),102.4
17,CC(C)NC(=O)CC1COC2(CCN(Cc3ccsc3)CC2)C1.O=C(O)C(F)(F)F (stereo not drawn),89.57
18,COCc1ncc(CN2CC[C@@](C)(O)[C@@H](Cc3ccccc3)C2)cn1,-1.853
19,O=S(=O)(Nc1cn[nH]c1)c1ccc(F)c(Br)c1,-20.95
20,CCCc1nc(CN(CC)C(=O)c2onc3ccccc23)no1,89.45
21,Cc1cnc(N2CCCC(c3ccccc3)C2)nc1-c1ccnn1C (stereo not drawn),-17.82
22,Cc1nc(C2CCN(C(=O)CO)CC2)cc(N2CCOCC2)n1,8.233
23,O=C1CC2(CCN(C(=O)c3csc(-c4ccccc4)n3)C2)C(=O)N1 (stereo not drawn),6.339
24,CC(C)(C)c1nccc(N2CCC(OCCN3CCCCC3)C2)n1 (stereo not drawn),4.599
25,O=C(C1COc2ccccc2C1)N(CCO)Cc1ccccc1 (stereo not drawn),3.539
26,Cc1cccc(CN2CCC3(CC2)CN(c2cccnc2)C(=O)CO3)n1.O=C(O)C(F)(F)F.O=C(O)C(F)(F)F,90.31

row,SMILES,Percent Effect [%]
1,CC(=O)N1CCC2(CCN(C(=O)c3ccc(C)c(C(F)(F)F)c3)CC2)C1,5.655
2,COc1ccccc1C(C)(C)NCc1ccco1,-0.6951
3,CCN(CC(=O)NC)C(=O)c1cc(-c2cccc(Cl)c2)no1,-2.874
4,COc1ccc(OC)c(CCNC(=O)NC(C)Cn2ccnc2)c1 (stereo not drawn),-5.904
5,CC1CCC(NS(=O)(=O)CC(=O)NC(C2CC2)C2CC2)CC1 (stereo not drawn),99.55
6,O=C(Cc1cccs1)N1C[C@@H]2COC[C@]2(COCc2cccnc2)C1.O=C(O)C(F)(F)F,-3.131
7,O=S(=O)(NC(CO)Cc1c[nH]c2ccccc12)c1cncc(F)c1 (stereo not drawn),0.282
8,Cc1cc(C(=O)N2CCC3(CC2)CC(c2cccnc2)C(=O)N3C)no1.O=C(O)C(F)(F)F (stereo not drawn),1.086
9,O=C(Cn1nc(-c2ccc(F)cc2)oc1=O)Nc1ccccc1,-16.04
10,COC(=O)CNC(=O)CC1COc2ccc(C(=O)N(C)C)cc2N1C (stereo not drawn),-21.78
11,COCC(O)CN1CCC(NC(=O)c2ccccc2Cl)CC1 (stereo not drawn),-8.699
12,Cc1noc(C)c1CN(C)CCC(=O)N1CCc2sccc2C1,-7.36
13,Cc1cc(NCc2nnc3n2CCC3)n2nc(C)c(C)c2n1,8.542
14,CO[C@H]1CN(Cc2cc(F)ccc2F)CC[C@@]12CCCO2,118.4
15,FC(F)(F)C1CN(Cc2cccc(-c3ccccn3)c2)CCO1 (stereo not drawn),75.31
16,CCn1cnnc1CNC(=O)C1COc2ccc(Cl)cc2C1 (stereo not drawn),-2.501
17,CN(C)c1cc(C2CCCN2)ccn1 (stereo not drawn),114.7
18,O=c1[nH]c(N2CC(O)C2)nc2c1cnn2-c1ccccc1,21.25
19,CCN(Cc1ccc(F)c(F)c1)Cc1nc2c(cnn2C)c(=O)[nH]1,128.6
20,CC(=O)NC[C@]1(O)CCN(C(=O)c2ccc(F)c(Cl)c2)C[C@H]1O,117.5
21,CC(C)(C)C(O)CN1CCN(Cc2ccc(C#N)cc2)CC1 (stereo not drawn),1.533
22,Cc1n[nH]c(C)c1CCC(=O)NCC1CCOc2ccccc2C1 (stereo not drawn),-7.064
23,Cc1nnc(N2C[C@H](C(=O)NCC3CC3)[C@@H]3CCO[C@@H]3C2)s1.O=C(O)C(F)(F)F,0.08379
24,O=C(C1CCCO1)N1CCC(n2cc(-c3ccsc3)nn2)CC1 (stereo not drawn),2.629
25,COc1cccc(CNC2CCc3ccc(C)cc32)n1 (stereo not drawn),12.65
26,O=C(c1cc[nH]n1)N1CCCC(c2cccc(-n3ccnc3)n2)C1 (stereo not drawn),-0.007784

row,SMILES,Percent Effect [%]
1,O=C(NCC1CC1)[C@@H]1C[C@@H]2CCN(Cc3ccoc3)C[C@@H]2O1,93.16
2,CCN(CCC(F)(F)F)C(=O)Nc1cccc(N2CCOCC2)c1,-10.51
3,Cc1cc2[nH]c(CN3CCOC(c4ccc(F)cc4)C3)cc(=O)n2n1 (stereo not drawn),-0.7414
4,O=C(c1cnc(C2CC2)nc1)N1CCCC(c2nccs2)C1 (stereo not drawn),70.5
5,Clc1ccccc1OC1CCN(CC2CCOC2)CC1 (stereo not drawn),-1.584
6,O=c1c2sccc2ncn1CC(O)CN1CCOCC1 (stereo not drawn),7.822
7,Cc1ccc2nc(N3CCN(CC(=O)NC(C)C)CC3)cc(C)c2c1,5.586
8,CN(C)S(=O)(=O)N1CC[C@]2(O)CCN(c3nccs3)C[C@@H]2C1,-7.348
9,O=C(CCNC(=O)NC1CC1)NCc1ccccc1,4.625
10,O=C(Cc1ccccn1)N1CCn2cc(Cn3cncn3)nc2C1,22.42
11,Cc1cc(C)c2c(N3CCC(O)(Cn4ccnc4)CC3)ncnc2n1,6.34
12,Cc1noc(C)c1C1CCCN1C(=O)CN1C(=O)OC(C)(C)C1=O (stereo not drawn),87.43
13,CCC(C)(CC(=O)OC)NC(=O)c1ccc2[nH]ccc2c1 (stereo not drawn),-0.3166
14,CCCn1ncc(C(=O)N2CCN(C3Cc4ccccc4C3)CC2)c1C,1.653
15,CN1CC(=O)N(c2ccsc2)CC12CCN(Cc1nccn1C)C2 (stereo not drawn),2.996
16,CSCC(C)(O)CNC(=O)c1ccc(F)cc1Cl (stereo not drawn),16.17
17,Cc1ccc(CNC(C)c2ccc3[nH]c(=O)[nH]c3c2)s1 (stereo not drawn),0.5584
18,CC(C)c1csc(C2CCCN(C(=O)c3ccc(=O)n(C)n3)C2)n1 (stereo not drawn),-15.66
19,F[C@@H]1CN(CC2CC2)C[C@@H]1OCc1nc2ncccc2[nH]1,-13.13
20,Cc1cccc(CN2CC3(CCN(Cc4ccco4)CC3)OCC2=O)n1.O=C(O)C(F)(F)F.O=C(O)C(F)(F)F,121.1
21,Cc1ccsc1CN(CCN(C)C)C(=O)c1cc2ccccc2[nH]1,-9.122
22,O=C(CN1C(=O)CCC1=O)N1CCC(CSCc2ccco2)CC1,-7.09
23,Cc1cc(NC(=O)NCCc2ccc(S(N)(=O)=O)cc2)n(C)n1,-16.74
24,Cc1ccc(CN(C(=O)NCC(c2cccs2)N(C)C)C2CC2)o1 (stereo not drawn),16.5
25,O=C(c1ccnnc1)N1C[C@@H]2CC[C@H](Oc3cccc(F)c3)[C@@H]2C1,-13.73
26,Cc1csc2cc(C(=O)NC3CC3)cnc12,125.4

row,SMILES,Percent Effect [%]
1,CC(C)CCc1cc(C(=O)O)nc2[nH]c(=O)[nH]c(=O)c12,107.7
2,COc1ccnc(CN2CCC(O)(c3ccc(C)cn3)CC2)c1OC,-7.822
3,CC(=O)N1Cc2ccccc2OC2(CCN(C(=O)C3CC3)CC2)C1,187.7
4,CC(=O)N1CCN(CCNS(=O)(=O)c2cc(F)ccc2C)CC1,96.01
5,Cn1nc(C#N)c2c1CN(C(=O)c1ccco1)CCC2,-2.9
6,Cc1ccc(C2CSCCN2C(=O)C2=CCCC2)o1 (stereo not drawn),-12.79
7,N#CCCCS(=O)(=O)NC1(c2cccc(Br)c2)CC1,115.6
8,Cn1ccc(C(=O)NCC2(O)CCN(c3cnccn3)C2)n1 (stereo not drawn),120.2
9,O=C(O)C(F)(F)F.c1ccc(CN2CCc3ncnc(C4CC4)c3CC2)cc1,85.35
10,Cc1nc(CN2CCCC3(CCN(c4cnn(C)c4)C3=O)C2)cs1.O=C(O)C(F)(F)F (stereo not drawn),93.19
11,COCCN(C)CCN1CC2(CCN(C3CCOC3)CC2)OC1=O (stereo not drawn),-5.724
12,O=C(NCCOc1ncc(Cl)cc1Cl)c1ccoc1,25.9
13,CCc1ccc(OCC(O)CN2CCC(O)CC2)cc1 (stereo not drawn),11.05
14,Cc1csc(CN(CC2CCCO2)C(=O)c2cccnc2C)n1 (stereo not drawn),-5.515
15,CCCOc1ccc(NC(=O)NCCC(=O)N(C)C)cc1Cl,-12.35
16,CC(CNC(=O)c1nnn(-c2ccccc2)c1C(F)(F)F)N(C)C (stereo not drawn),5.891
17,O=C(c1cc(-c2ccco2)nc2c(Cl)cccc12)N1C[C@H]2CNC[C@H]2C1,10.23
18,CCc1c(C)nc(C)nc1N1C[C@@H](CN(C)CCN(C)C)[C@@H](CO)C1,17.56
19,Cc1ncc(C(=O)N2CC(C(=O)N3CCCCCC3)C2)c(C)n1,132.1
20,O=C1CC(c2ccc(C(=O)O)cc2)c2ncn(-c3ccccc3F)c2N1 (stereo not drawn),10.34
21,OCC1CCCN1c1cc(N2CCN(c3ccccn3)CC2)ncn1 (stereo not drawn),2.004
22,Cc1ccnc(OC[C@]23COC[C@H]2CN(C(=O)Cc2ccsc2)C3)n1,106.6
23,O=C(NCC(c1ccc(F)cc1)N1CCOCC1)Nc1cn[nH]c1 (stereo not drawn),114.1
24,CN(C)c1nccc(N(C)Cc2ncnn2C)n1,4.507
25,Cc1cnn(CCNCc2nccn2CC(F)(F)F)c1,-5.156
